FAS-TE inh = inhibitors of human fatty acid synthase thioesterase domain; P49327; recombinant FAS-TE, OMFH fluorogenic substrate, fluorescence endpoint; inhibition, % at 15 µM; actives 0.67% (n = 360,000); AID 602261;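 active = compounds whose normalised, plate-corrected inhibition of enzyme fluorescence in the single-dose primary screen is 50% or more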
NR3A LBD binder = NR3A (human) ligand-binding domain modulation | Tm shift relative to glycine control, % at 25 µM | NR3A LBD differential scanning fluorimetry, Tm shift; 0% = protein alone, 100% = glycine-bound protein | actives 2.5% (n = 340,000);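 active = melting temperature shift of at least 10% of the positive control shift, at one fixed dose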
beta cell repl = inducers of beta-cell replication in MIN6 cells; actives 0.29% (n = 330,000); MIN6 cells proliferation, ATPlite luminescence, 48 h; cells starved in 0.2% serum; 100% = growth in 10% serum; proliferation, % at 10 µM;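 active = compounds whose signal lies at least 3.5 SD above the mean of all wells on their plate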
pCIP destab = p/CIP protein destabilization; Q05BA5; F442A p/CIP-EGFP cells, EGFP fluorescence, 16 h; decrease of EGFP signal, % at 10 µM; actives 0.01% (n = 290,000);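 active = EGFP signal decrease of at least 30% at 10 µM or well 3 SD below plate mean, unless failing retest; inactive = the rest, including hits failing retest or dose response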
MPTP inh = blocks calcium-induced mitochondrial swelling. isolated mouse mitochondria, Ca2+ swelling absorbance, 30 min. inhibition, % at 10 µM. actives 1.4% (n = 360,000);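 active = inhibition of 50% or more, scaled per plate between neutral and stimulator controls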
Each line names hits and unclear results; the compound was inactive in the other large screens. In the library only some 4.1% were active in any assay of this set; here they are far more common.

COc1ccc(CN2C[C@@H](CO)O[C@@H](n3cnc4c(NCCN(C)C)ncnc43)C2)cc1	none (no result: NR3A LBD binder, beta cell repl, pCIP destab)
O=C(CN1CCN(C(=O)CCC(=O)N2CCC(c3ccccc3)=N2)CC1)Nc1ccc(F)cc1	NR3A LBD binder 18 (no result: pCIP destab)
Cc1c(C(=O)NC2CC(=O)N(c3ccc4c(c3)OCCO4)C2)cccc1[N+](=O)[O-] (stereo not given)	none (no result: pCIP destab)
COc1ccc(-c2nc(SCC(=O)Nc3cc(C)on3)n[nH]2)cc1	NR3A LBD binder 10.0
S=C(NCCc1ccccc1)Nc1ccccc1Cl	none
CC(=O)Nc1ccc(OCc2cccc([N+](=O)[O-])c2)cc1	none
Nc1cc2c(cc1[N+](=O)[O-])-c1ccccc1C2=NO	NR3A LBD binder 22.8 (no result: beta cell repl, pCIP destab)
CCc1nnc(NC(=S)Nc2ccccc2)s1	none
Cc1ccc(NC(=O)CSc2ccccc2)cc1S(=O)(=O)N1CCCCC1	none (no result: pCIP destab)
O=C(N/N=C/c1c[nH]c2ccccc12)c1ccc(Cl)cc1	NR3A LBD binder 37.4
COC(=O)c1ccc(COC(=O)C2CCN(S(=O)(=O)c3c(C)cc(C)cc3C)CC2)o1	none (no result: NR3A LBD binder, beta cell repl, pCIP destab)
O=C(Cn1nc(C(=O)O)c2ccccc2c1=O)Nc1cc(S(=O)(=O)N2CCOCC2)ccc1Cl	none (no result: pCIP destab)
COc1ccc(NC(=O)Nc2ccc(OC)cc2)cc1	NR3A LBD binder 13.2
O=C(c1cccc(C(=O)N2CCN(Cc3ccccc3)CC2)c1)N1CCN(Cc2ccccc2)CC1	none
Cc1cc(NC(=O)CCNS(=O)(=O)c2cc(Br)cnc2N)ccc1Br	NR3A LBD binder 20.7
CCOC(=O)[C@]12CCCC=C1N(Cc1cccc3ccccc13)C(=O)[C@H](CC(=O)NCc1cccs1)C2	none (no result: NR3A LBD binder, beta cell repl, pCIP destab)
COc1ccc(S(=O)(=O)NCc2ccccn2)cc1OC	none
COc1cc([N+](=O)[O-])ccc1NC(=O)Nc1nc2c(s1)CCCC2	NR3A LBD binder 10.9
CCN1CCN(C(=O)CCCCCn2c(=O)[nH]c3cc(C(=O)OC)ccc3c2=O)CC1	none
COc1ccc(NC(=O)c2cccc3c(Br)cccc23)cc1	none
CC(=N\Nc1ccc(Cl)cc1)/C(=N/O)C(=O)Nc1ccccc1	NR3A LBD binder 22.9
Cc1ccc(C(=O)Nc2nnc(NC(=S)Nc3ccccc3)s2)cc1	NR3A LBD binder 32.0
Cc1cc(C(C)(C)C)ccc1OCCN1CCCC1	none
CN(C)c1ncnc2c1ncn2[C@H]1CN(C2CCCC2)C[C@@H](CO)O1	none (no result: NR3A LBD binder, beta cell repl, pCIP destab)
CCOC(=O)c1snc(-c2ccc(F)cc2)c1N	NR3A LBD binder 14
COc1cc(/C=C2\SC(=Nc3ccc(O)cc3)NC2=O)cc(OC)c1O	NR3A LBD binder 12.6
Oc1ccc2c(c1)c1ccccc1c1ncccc21	NR3A LBD binder 30.8 (no result: beta cell repl, pCIP destab)
O=C(CSc1nc(C(F)(F)F)cc(=O)[nH]1)N1CCC(Cc2ccccc2)CC1	NR3A LBD binder 13 (no result: pCIP destab)
CC1(C(=O)NS(=O)(=O)Cc2ccccc2C(F)(F)F)CCN1C(=O)Cc1cccs1 (stereo not given)	none (no result: NR3A LBD binder, beta cell repl, pCIP destab)
CNc1cc(-c2cccc(OC)c2F)nc2ccnn12	none (no result: NR3A LBD binder, beta cell repl, pCIP destab)
CS(=O)(=O)N(CC(=O)NCc1ccco1)c1cccc([N+](=O)[O-])c1	none
CCN1C(=O)C(CC(=O)Nc2ccc(F)cc2)N(Cc2cccs2)C1=S (stereo not given)	NR3A LBD binder 13
CCOc1ccc(CCN2C(=S)N([C@@H](CC(C)C)CN3CCCC3CN3C(=S)NC[C@@H]3Cc3ccc(O)cc3)C[C@@H]2Cc2ccc(O)cc2)cc1 (stereo not given in full)	NR3A LBD binder 34 (no result: beta cell repl, pCIP destab)
OC(c1ccccc1)C(Nc1ccccn1)c1ccccc1 (stereo not given)	none (no result: beta cell repl, pCIP destab)
COc1cc([N+](=O)[O-])c(OC)cc1SCc1n[nH]c(=S)n1-c1ccc(C)cc1	NR3A LBD binder 12
COc1ccccc1CCC(=O)Nc1ccc2c(c1)c(=O)n(C)n2C	none (no result: NR3A LBD binder, beta cell repl, pCIP destab)
CC(C)NC(=O)N(C)C[C@H]1Oc2ccc(NC(=O)Nc3ccc(C(F)(F)F)cc3)cc2C(=O)N([C@H](C)CO)C[C@@H]1C	none (no result: pCIP destab)
CCn1cnc2c(Nc3cc(F)cc(F)c3)nc(C#N)nc21	none (no result: pCIP destab)
CC1=C(C(=O)N(C(C)C)C(C)C)CC(CC(=O)NC(c2ccccc2)c2ccccc2)C(=O)N1CCC1=CCCCC1 (stereo not given)	none (no result: NR3A LBD binder, beta cell repl, pCIP destab)
CCOC(=O)N1CCN(C(=O)c2oc3ccc(S(=O)(=O)N4CCCCC4)cc3c2C)CC1	none
Cc1ccc(S(=O)(=O)c2nc(Nc3nccs3)sc2Cl)cc1	NR3A LBD binder 11.9
COc1ccc(-c2c(C)cc3oc(=O)cc(-c4ccccc4)c3c2C)cc1	NR3A LBD binder 15 (no result: beta cell repl, pCIP destab)
COc1ccc(NC(=O)Nc2ccc3[nH]ccc3c2)cc1	NR3A LBD binder 34.8 (no result: pCIP destab)
CCOC(=O)c1c(CSc2nc(C)cc(C)c2C#N)n(C)c2cc(Br)c(OC(C)=O)cc12	none
O=C(Nc1cccc(C(F)(F)F)c1)C1CCCCC1	none
COC(=O)COc1cccc(NS(=O)(=O)c2ccc(NC(C)=O)cc2)c1	NR3A LBD binder 14
CC1=N/C(=C/c2cc(Br)cc(Br)c2O)C(=O)O1	none
CCN(CC)CCN1C(=O)c2ccccc2NC1c1ccc(C)cc1 (stereo not given)	NR3A LBD binder 14
COc1ccc(-c2nc3c4ccccc4ccn3c2Cc2cccc(F)c2)cc1OC	none (no result: NR3A LBD binder, beta cell repl, pCIP destab)
CCOc1ccc(C(=O)Nc2nnc(NC(=S)Nc3ccccc3)s2)cc1	NR3A LBD binder 34.5
O=C(C1CCCN1S(=O)(=O)c1ccc(Cl)c(Cl)c1)N1CCOCC1 (stereo not given)	NR3A LBD binder 10.2
CC(C)(C)n1nnnc1C(c1cc2ccccc2o1)N1CCN(C(=O)OCc2ccccc2)CC1 (stereo not given)	none (no result: NR3A LBD binder, beta cell repl, pCIP destab)
Cn1cccc1/C=C1\SC(=Nc2ccc(O)cc2)NC1=O	none
COc1ccc2cc3c(N)nn(C(=O)c4ccc(Cl)c([N+](=O)[O-])c4)c3nc2c1	NR3A LBD binder 22
C=CCN1CCOc2ccc(C)cc2S1(=O)=O	NR3A LBD binder 10.1 (no result: beta cell repl, pCIP destab)
CCC(c1ccccc1)c1nc(-c2cccnc2)no1 (stereo not given)	NR3A LBD binder 12
C=CCn1c(=NC(=O)c2cc(Cl)sc2Cl)sc2cc(S(N)(=O)=O)ccc21	none
CCOc1ccc2nc(NC(=O)CSc3ccccc3)sc2c1	NR3A LBD binder 30
Cc1ccnc(N2C(=O)c3ccccc3C2Nc2ccccc2Cl)c1 (stereo not given)	none
O=c1oc2c(O)c(O)cc3c(=O)oc4c(O)c(O)cc1c4c23	FAS-TE inh 83.6 (no result: beta cell repl)
O=C(Nc1cc(Cl)ccc1Cl)N1CCCC1	none
COc1cc2c(c(OC)c1CC=C(C)C)C[C@H](c1ccc(O)cc1O)CO2	NR3A LBD binder 19 (no result: pCIP destab)
COc1ccc(CCNC(=O)C(=O)NCCC2CCCCN2S(=O)(=O)c2cccs2)cc1 (stereo not given)	none (no result: pCIP destab)
O=C(NCC1CCCCC1)c1cc([N+](=O)[O-])ccc1N1CCOCC1	none

Screening data: PubChem, Sanford-Burnham Center for Chemical Genomics
